Measured values as given in PubChem BioAssay AID1159580 (chemical genetic matrix, 2015).
Hit rate of the full screen: of about 5,500 compounds, about 2,000 (36%) were called active. About 18% were inconclusive and are not listed. Cut-off read from the data, not from the text of the source: active = normalized growth mostly below about 0.91 (no sharp cut-off); inconclusive = no clear call, values can overlap the other calls; inactive = mostly above about 0.92. Some of the results follow.

Assay: chemical genetic growth profiling, strain panel (AID 1159580);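 note: tested at 20 µM; growth read once vehicle control cultures reached saturation at 30 °C; 1 = growth at the plate median or of vehicle wells; lower values mean less growth of the strain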
Details: growth OD
[1] = S. cerevisiae deletion strains, locus YAL013W, strain DEP1, hits give low values
[2] = S. cerevisiae deletion strains, locus YBR229C, strain ROT2, hits give low values
[3] = S. cerevisiae deletion strains, locus YDL101C, strain DUN1, hits give low values
[4] = S. cerevisiae deletion strains, locus YDR150W, strain NUM1, hits give low values
[5] = S. cerevisiae deletion strains, locus YEL061C, strain CIN8, hits give low values
[6] = S. cerevisiae deletion strains, locus YGR078C, strain PAC10, hits give low values
[7] = S. cerevisiae deletion strains, locus YHR030C, strain SLT2, hits give low values
[8] = S. cerevisiae deletion strains, locus YHR087W, strain rtc3, hits give low values
[9] = S. cerevisiae deletion strains, locus YJR043C, strain POL32, hits give low values
[10] = S. cerevisiae deletion strains, locus YJR075W, strain HOC1, hits give low values
[11] = S. cerevisiae deletion strains, locus YLR039C, strain RIC1, hits give low values
[12] = S. cerevisiae deletion strains, locus YLR058C, strain SHM2 (second series), hits give low values
[13] = S. cerevisiae deletion strains, locus YLR085C, strain ARP6, hits give low values
[14] = S. cerevisiae deletion strains, locus YLR262C, strain YPT6, hits give low values
[15] = S. cerevisiae deletion strains, locus YML094W, strain GIM5, hits give low values
[16] = S. cerevisiae deletion strains, locus YMR219W, strain ESC1, hits give low values
[17] = S. cerevisiae deletion strains, locus YMR263W, strain SAP30, hits give low values
[18] = S. cerevisiae deletion strains, locus YNL153C, strain GIM3, hits give low values
[19] = S. cerevisiae deletion strains, locus YNL298W, strain CLA4 (second series), hits give low values
[20] = S. cerevisiae deletion strains, locus YNL322C, strain KRE1, hits give low values
[21] = S. cerevisiae deletion strains, locus YNR030W, strain Alg12, hits give low values
[22] = S. cerevisiae deletion strains, locus YOL006C, strain TOP1, hits give low values
[23] = S. cerevisiae deletion strains, locus YPL055C, strain LGE1, hits give low values
[24] = S. cerevisiae deletion strains, locus YPL241C, strain CIN2, hits give low values
[25] = S. cerevisiae deletion strains, locus YPR135W, strain CTF4, hits give low values
[26] = S. cerevisiae deletion strains, locus YCL061C, strain MRC1, hits give low values
[27] = S. cerevisiae deletion strains, locus YKL190W, strain CNB1, hits give low values

Measured: normalized growth

Cc1onc(-c2c(Cl)cccc2Cl)c1C(=O)Oc1ccc(Cl)c(Cl)c1
inactive: [1] 1.01 | [2] 0.995 | [3] 0.996 | [4] 1.01 | [5] 1.01 | [6] 1.03 | [7] 1.21 | [8] 1.06 | [9] 0.998 | [10] 0.99 | [11] 1.19 | [12] 0.986 | [13] 0.991 | [14] 1.16 | [15] 0.998 | [16] 0.992 | [17] 1.01 | S. cerevisiae deletion strains, locus YNL128W, strain TEP1, hits give low values 1 | [18] 1.03 | [19] 1.01 | [20] 1.01 | [21] 0.987 | [22] 1.07 | [23] 1 | [24] 0.973 | [25] 1.14 | S. cerevisiae strains, strain wild type, hits give low values 1.01

Cc1onc(-c2ccccc2)c1NC(=O)Nc1c(Cl)cccc1Cl
inactive: [1] 0.995 | [2] 0.983 | [26] 0.963 | [3] 0.988 | S. cerevisiae deletion strains, locus YDL134C, strain PPH21, hits give low values 0.996 | [4] 0.973 | [5] 0.991 | [6] 1 | S. cerevisiae deletion strains, locus YGR229C, strain SMI1, hits give low values 0.996 | [7] 0.811 | [8] 0.975 | [9] 0.969 | [10] 0.975 | [27] 1 | [12] 0.988 | [13] 0.946 | [15] 0.949 | [16] 0.991 | [17] 0.999 | [18] 1.01 | [19] 0.974 | [20] 0.976 | [21] 0.983 | [22] 0.803 | [23] 0.997 | [24] 0.941 | [25] 0.933
active: [11] 0.668 | [14] 0.572

Cc1onc(-c2c(Cl)cccc2Cl)c1C(=O)OCC(F)(F)F
inactive: [1] 1.01 | [2] 1.01 | [26] 1.02 | [3] 0.984 | [4] 0.982 | [5] 1 | [6] 0.99 | [7] 1.05 | [8] 0.986 | [9] 0.99 | [10] 1 | [27] 1 | [11] 0.955 | [12] 1.01 | [13] 0.971 | [14] 0.942 | [15] 1.01 | [16] 0.997 | [17] 1 | [18] 1.02 | [19] 1.02 | [20] 1 | [21] 0.985 | [23] 1.01 | [24] 1.04 | [25] 0.989
